Measurements: PubChem BioAssay (Tox21)
Unmarked numbers belong to inactive results. Inconclusive results are not listed. Where a call stands in place of a potency, no number is given. Activity calls are given as the source filed them. Unless noted, the call rests on the fitted dose curve; in most records, active means well fitted curve in the direction sought with a large enough effect in the repeat runs; inconclusive means weak or mixed curves; inactive means no such curve, though single readings can be large; an effect the other way counts as inactive or inconclusive.

Experiments:
[1] = A CellTox Green Cytotoxicity Assay to monitor cytotoxicity in HepG2 cells - 8 hour (AID 1224890); further: nearly all actives have a fitted effect of over 45% in size
How it was run: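 Real-time cytotoxicity: fluorescence of a cell-impermeant cyanine dye binding DNA of dead HepG2 cells, measured repeatedly (0–40 h) during compound exposure at 37 C. Cells seeded 600/well with reagent, dosed after 5 h.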

[2] = qHTS assay to identify small molecule antagonists of the androgen receptor (AR) signaling pathway using the MDA cell line in the presence of 0.5 nM R1881 - cell viability counter screen (AID 1259242); further: nearly all actives have a fitted effect of over 45% in size
How it was run: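 Live-cell protease activity was measured by CellTiter-Fluor fluorescence after 30 min. Before that, MDA-kb2 MMTV-luciferase cells had 16 hr at 37C without CO2, exposed to test compounds and 0.5 nM R1881 final.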

[3] = qHTS assay to identify small molecule phospholipidosis (PLD) inducers (AID 1259344; active means well fitted curve in the direction sought with a large enough effect; an effect the other way counts as inactive or inconclusive)
How it was run: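 Image-based: LipidTOX Red pit count/intensity per well and per cell; HepG2, 24 h compound at 37 C, PFA fixation, Hoechst counterstain.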

[4] = qHTS assay to identify small molecule HDAC inhibitors (AID 1259364); further: nearly all actives have a fitted effect of over 45% in size; further: potency means the concentration at half of the fitted maximal effect; on activity change, negative = inhibition: top concentration of the series differs between compounds
How it was run: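 Luminescence read after 30 min room-temperature HDAC-Glo incubation measures cellular class I/II HDAC activity. Compounds were applied for 2 hr at 37 C to HCT-116 wild-type cells seeded the day before.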

[5] = qHTS assay to identify small molecule HDAC inhibitors - cell viability counter screen (AID 1259365); further: series mostly up to about 92 µM; nearly all actives have a fitted effect of over 50% in size
How it was run: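 Wild-type HCT-116 cells were seeded at 1,500 per well, incubated overnight at 37 C, then exposed to compounds in DMSO for 2hr. Viability was read by CellTiter-Glo luminescence after 30min at room temperature.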

[6] = qHTS assay to identify small molecule agonists of the sonic hedgehog signaling (Shh) pathway - cell viability counter screen (AID 1259366); further: nearly all actives have a fitted effect of over 50% in size; further: potency means the concentration at half of the fitted maximal effect
How it was run: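 NIH/3T3-derived 3T3 Gli1-Luc cells (stable Gli1-responsive firefly luciferase reporter) were seeded, rested 4 hr at 37 C/5% CO2, then exposed to compounds in DMSO for 24 hr; viability was read by CellTiter-Fluor fluorescence in the same wells.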

[7] = qHTS assay to identify small molecule antagonists of the sonic hedgehog signaling (Shh) pathway - cell viability counter screen (AID 1259367); further: nearly all actives have a fitted effect of over 55% in size; further: potency means the concentration at half of the fitted maximal effect
How it was run: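 Tox21 library chemicals were tested on a Gli1-Luc NIH/3T3 clone (2,000 cells/well) stimulated by conditioned medium; viability was quantified as fluorescence from CellTiter-Fluor reagent added at 23 hr.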

[8] = qHTS assay to identify small molecule agonists of the sonic hedgehog signaling (Shh) pathway (AID 1259368; calls by dose curve; further: series mostly up to about 92 µM; nearly all actives have a fitted effect of over 15% in size)
How it was run: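 Luminescence was read after 30 min at room temperature with luciferase reagent. Before that, 3T3Gli1-Luc cells (NIH/3T3 clone, stable Gli1-Luc reporter; 2,000/well) were exposed to compounds for 24 hr at 37C, 5% CO2, compounds being added 4 hr post-plating.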

[9] = qHTS assay to identify small molecule antagonists of the sonic hedgehog signaling (Shh) pathway (AID 1259369; calls by dose curve; further: nearly all actives have a fitted effect of over 45% in size)
How it was run: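 Antagonist mode: compound added to 3T3 Gli1-Luc cells followed by conditioned-medium stimulation, 24 h at 37 C, 5% CO2. Inhibition taken as loss of Gli1-driven luciferase luminescence.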

[10] = molecular target: Estrogen receptor beta (Homo sapiens) (UniProt Q92731); experiment: qHTS assay to identify small molecule agonists of the estrogen receptor beta (ER-beta) signaling pathway (AID 1259377; active means well fitted activation curve with a large enough effect in the signal ratio in the repeat runs, not every such curve was filed as active; the % refers to the signal ratio; further: potency means the concentration at half of the fitted maximal effect)
How it was run: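 ER-beta-UAS-bla HEK293T (GripTite) cells carrying a UAS-driven beta-lactamase reporter, in medium with 2% charcoal-stripped FBS, were exposed to compounds for 16 hr at 37C; LiveBLAzer B/G FRET substrate was then added and fluorescence read after 2 hours at room temperature.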

[11] = molecular target: Estrogen receptor beta (Homo sapiens) (UniProt Q92731); experiment: qHTS assay to identify small molecule antagonists of the estrogen receptor beta (ER-beta) signaling pathway (AID 1259378; active means well fitted inhibition curve with a large enough effect in the signal ratio in the repeat runs, not every such curve was filed as active; the % refers to the signal ratio)
How it was run: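 ER-beta-UAS-bla HEK293T cells in 2% charcoal-stripped FBS medium treated with compound plus 1nM final 17-beta-estradiol for 16 hr at 37C. Beta-lactamase reporter read by FRET substrate fluorescence after 2 hours at room temperature.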

[12] = qHTS assay to identify small molecule agonists of the estrogen receptor beta (ER-beta) signaling pathway - cell viability counter screen (AID 1259380); further: nearly all actives have a fitted effect of over 30% in size
How it was run: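 Cell viability counter screen: CellTiter-Glo luminescence (30 min, room temperature) measured in the same wells as the beta-lactamase readout, after 16 hr compound exposure at 37C of ER-beta-bla HEK293T cells in 2% charcoal-stripped FBS medium.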

[13] = qHTS assay to identify small molecule antagonists of the estrogen receptor beta (ER-beta) signaling pathway - cell viability counter screen (AID 1259382); further: series mostly up to about 92 µM; nearly all actives have a fitted effect of over 55% in size
How it was run: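 Cytotoxicity was measured in the same wells by CellTiter-Glo luminescence after 30 min at room temperature. Cells were ER-beta-bla HEK293T in charcoal-stripped serum, given compound together with 1 nM E2 and incubated 16 h at 37C.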

[14] = qHTS assay to identify small molecule agonists or antagonists of the thyroid stimulating hormone receptor (TSHR) signaling pathway - wild type cell line counter screen (AID 1259384; calls by dose curve)
How it was run: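 Wild-type Hek293 cells, 800/well, 18 h at 37C, then compound with Ro20-1724 for 30 min RT. cAMP by HTRF (cAMP-d2/anti-cAMP cryptate), 1 h RT, fluorescence read. 15 concentrations, triplicates.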

[15] = qHTS assay to identify small molecule agonists of the androgen receptor (AR) signaling pathway in the presence of an antagonist - cell viability counter screen (AID 1259379); further: nearly all actives have a fitted effect of over 25% in size; further: potency means the concentration at half of the fitted maximal effect;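 on activity change, negative = cytotoxicity: MDA-kb2 human breast cancer cells carrying an MMTV luciferase reporter; series mostly up to about 92 µM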
How it was run: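 Cytotoxicity counter-screen run in the same wells as the nilutamide-challenged (3.0 µM final) AR agonist assay in MDA-kb2 cells. Compounds tested at 15 concentrations for 16 h, 37 °C without CO2; CellTiter-Fluor fluorescence read.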

[16] = molecular target: Estrogen receptor (Homo sapiens) (UniProt P03372); experiment: qHTS assay to identify small molecule antagonists of the estrogen receptor alpha (ER-alpha) signaling pathway using the BG1 cell line in the presence of 0.1 nM 17-beta-estradiol (AID 1259244); further: nearly all actives have a fitted effect of over 50% in size
How it was run: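 Luciferase luminescence (ONE-Glo, 30 min at room temperature) was read after 22 hr at 37C exposure to compounds plus 17beta-estradiol at 0.1 nM final. Cells were VM7Luc4E2 with endogenous ER-alpha and an ERE-driven luciferase, pre-cultured 5 days in hormone-depleted medium.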

[17] = molecular target: Estrogen receptor (Homo sapiens) (UniProt P03372); experiment: qHTS assay to identify small molecule agonists of the estrogen receptor alpha (ER-alpha) signaling pathway in the presence of an antagonist (AID 1259383; calls by dose curve; further: top concentration of the series differs between compounds; nearly all actives have a fitted effect of over 15% in size)
How it was run: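 Agonist-mode confirmation run in the presence of 10.0nM (final) ICI-182,780 antagonist. The reporter was ERE-driven luciferase in VM7Luc4E2 cells, grown in charcoal-stripped serum. Cells were exposed to 15-concentration compound series for 22hr, then ONE-Glo luminescence was read.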

Sequence of Estrogen receptor beta (Homo sapiens) (Q92731 whole entry, looked up): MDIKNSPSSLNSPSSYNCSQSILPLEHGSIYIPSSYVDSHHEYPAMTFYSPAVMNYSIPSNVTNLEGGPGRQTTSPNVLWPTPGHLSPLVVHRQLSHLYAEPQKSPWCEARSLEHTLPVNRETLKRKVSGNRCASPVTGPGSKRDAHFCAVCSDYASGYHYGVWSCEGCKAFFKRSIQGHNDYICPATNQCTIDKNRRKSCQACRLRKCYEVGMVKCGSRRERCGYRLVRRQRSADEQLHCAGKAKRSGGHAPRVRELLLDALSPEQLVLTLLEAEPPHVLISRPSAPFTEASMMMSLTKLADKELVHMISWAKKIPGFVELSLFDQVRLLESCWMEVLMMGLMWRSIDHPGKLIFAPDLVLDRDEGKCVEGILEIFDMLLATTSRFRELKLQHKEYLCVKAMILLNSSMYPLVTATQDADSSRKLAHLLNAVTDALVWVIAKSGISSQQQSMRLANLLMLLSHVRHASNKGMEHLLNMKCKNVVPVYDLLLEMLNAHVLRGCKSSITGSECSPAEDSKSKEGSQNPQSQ
Sequence of Estrogen receptor (Homo sapiens) (P03372 whole entry, looked up): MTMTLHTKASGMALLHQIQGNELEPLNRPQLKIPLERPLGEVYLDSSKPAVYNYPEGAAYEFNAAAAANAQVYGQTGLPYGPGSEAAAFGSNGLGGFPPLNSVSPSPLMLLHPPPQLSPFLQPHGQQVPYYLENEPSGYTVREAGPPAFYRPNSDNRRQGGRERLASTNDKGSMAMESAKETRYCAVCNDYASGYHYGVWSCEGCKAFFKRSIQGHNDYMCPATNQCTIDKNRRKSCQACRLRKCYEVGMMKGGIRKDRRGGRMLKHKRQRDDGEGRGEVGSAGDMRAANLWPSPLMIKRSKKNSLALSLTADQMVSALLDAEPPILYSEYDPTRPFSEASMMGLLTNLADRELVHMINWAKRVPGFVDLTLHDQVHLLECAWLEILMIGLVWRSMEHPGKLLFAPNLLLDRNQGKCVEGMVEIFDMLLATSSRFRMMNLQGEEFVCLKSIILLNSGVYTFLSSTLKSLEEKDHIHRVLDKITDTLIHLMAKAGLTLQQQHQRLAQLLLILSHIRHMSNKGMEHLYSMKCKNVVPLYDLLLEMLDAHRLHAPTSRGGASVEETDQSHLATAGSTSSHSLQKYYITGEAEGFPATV

SMILES: O=C(NCC(O)CO)c1c(I)c(C(=O)NCC(O)CO)c(I)c(N(CCO)C(=O)CO)c1I (stereo not given)
- outcome [1]: inactive
- outcome [2]: inactive
- outcome [3]: inactive
- Potency [4]: inactive
- outcome [5]: inactive
- Potency [6]: inactive
- Potency [7]: inactive
- outcome [8]: inactive
- Potency [9]: inactive
- Potency [10]: inactive
- outcome [11]: inactive
- Potency [12]: inactive
- outcome [13]: inactive
- outcome [14]: inactive

SMILES: NCCN1CCOCC1
- outcome [1]: inactive
- outcome [2]: inactive
- Potency [4]: inactive
- outcome [5]: inactive
- Potency [7]: inactive
- outcome [8]: inactive
- Potency [10]: inactive
- outcome [11]: inactive
- Potency [15]: inactive
- Potency [12]: inactive
- outcome [13]: inactive
- outcome [14]: inactive

SMILES: O=P(O)(O)OP(=O)(O)O
- outcome [1]: inactive
- outcome [2]: inactive
- outcome [3]: inactive
- Potency [4]: inactive
- outcome [5]: inactive
- Potency [6]: inactive
- Potency [7]: inactive
- outcome [8]: inactive
- Potency [9]: inactive
- Potency [10]: inactive
- outcome [11]: inactive
- Potency [15]: inactive
- Potency [12]: inactive
- outcome [13]: inactive
- outcome [14]: inactive

SMILES: CCOCCOC(=O)/C=C/c1ccc(OC)cc1
- outcome [1]: inactive
- outcome [2]: inactive
- Potency [16]: inactive
- Potency [4]: 11.9 µM (active)
- outcome [5]: inactive
- Potency [6]: inactive
- outcome [8]: inactive
- Potency [9]: inactive
- Potency [15]: inactive
- Potency [12]: inactive
- outcome [13]: inactive
- outcome [17]: inactive
- outcome [14]: inactive

SMILES: COC(=O)[C@@H]1[C@H]2C[C@H]3c4[nH]c5ccccc5c4CCN3C[C@@H]2CC[C@@H]1O
- outcome [1]: inactive
- outcome [2]: inactive
- Potency [16]: inactive
- outcome [3]: inactive
- Potency [4]: inactive
- outcome [5]: inactive
- Potency [6]: inactive
- Potency [7]: inactive
- outcome [8]: inactive
- Potency [9]: inactive
- Potency [10]: inactive
- Potency [15]: inactive
- outcome [13]: inactive
- outcome [17]: inactive
- outcome [14]: inactive

SMILES: CN1CCN(CC(=O)N2c3ccccc3C(=O)Nc3cccnc32)CC1
- cytotoxicity increase [1]: -13.9% [at 6.97 µM]
- viability change, negative = cytotoxic [2]: 1.29% [at 8.39 µM]
- activity change, negative = inhibition [16]: 8.49% [at 8.39 µM]
- outcome [3]: inactive
- activity change, negative = inhibition [4]: 0.529% [at 8.39 µM]
- activity change, negative = cytotoxicity [5]: 3.63% [at 8.39 µM]
- viability change, negative = cytotoxic [7]: 0.196% [at 8.39 µM]
- activity change [8]: 0.176% [at 8.39 µM]
- activity change, negative = inhibition [9]: 12.8% [at 8.39 µM]
- activation [10]: 7.01% [at 8.39 µM]
- activity, negative = inhibition [11]: 0.518% [at 8.39 µM]
- activity change, negative = cytotoxicity [15]: -6.25% [at 8.39 µM]
- activity change, negative = cytotoxicity [12]: 5.53% [at 8.39 µM]
- activity change, negative = cytotoxicity [13]: 9.64% [at 8.39 µM]
- activation [17]: 0.843% [at 8.39 µM]
- cAMP activity change [14]: -2.81% [at 8.39 µM]

SMILES: CCCCCCCCCCl
- outcome [1]: inactive
- outcome [2]: inactive
- Potency [4]: inactive
- outcome [5]: inactive
- Potency [6]: inactive
- Potency [7]: inactive
- outcome [8]: inactive
- Potency [10]: inactive
- outcome [11]: inactive
- Potency [15]: inactive
- Potency [12]: inactive
- outcome [13]: inactive
- outcome [14]: inactive

SMILES: CC(=O)/C=C/C1C(C)=CCC(C)C1(C)C (stereo not given)
- outcome [1]: inactive
- outcome [2]: inactive
- Potency [4]: inactive
- outcome [5]: inactive
- Potency [6]: inactive
- Potency [7]: inactive
- outcome [8]: inactive
- Potency [10]: inactive
- outcome [11]: inactive
- Potency [15]: inactive
- Potency [12]: inactive
- outcome [13]: inactive
- outcome [17]: inactive
- outcome [14]: inactive

SMILES: CN(C)CCOCCO
- outcome [1]: inactive
- outcome [2]: inactive
- Potency [16]: inactive
- Potency [4]: inactive
- outcome [5]: inactive
- Potency [6]: inactive
- Potency [7]: inactive
- outcome [8]: inactive
- Potency [9]: inactive
- Potency [15]: inactive
- Potency [12]: inactive
- outcome [13]: inactive
- outcome [17]: inactive
- outcome [14]: inactive

SMILES: CC(=O)Nc1ccc(S(=O)(=O)Nc2ccc([N+](=O)[O-])cc2)cc1
- outcome [1]: inactive
- outcome [2]: inactive
- outcome [3]: inactive
- Potency [4]: inactive
- outcome [5]: inactive
- outcome [8]: inactive
- Potency [15]: 23.7 µM (active)
- Potency [12]: inactive
- outcome [17]: inactive
- outcome [14]: inactive

SMILES: ClCCCl
- outcome [1]: inactive
- outcome [2]: inactive
- Potency [16]: inactive
- Potency [4]: inactive
- outcome [5]: inactive
- Potency [6]: inactive
- outcome [8]: inactive
- Potency [9]: inactive
- Potency [15]: inactive
- Potency [12]: inactive
- outcome [17]: inactive

SMILES: COc1ccc2c(c1OC)C(=O)O[C@@H]2[C@H]1c2c(cc3c(c2OC)OCO3)CCN1C
- outcome [1]: inactive
- outcome [2]: inactive
- outcome [3]: inactive
- Potency [4]: inactive
- outcome [5]: inactive
- Potency [6]: 2.11 µM (active)
- Potency [7]: 3.35 µM (active)
- outcome [8]: inactive
- outcome [13]: inactive
- outcome [14]: inactive

SMILES: Cc1cccc(C)c1OCC(C)N (stereo not given)
- outcome [1]: inactive
- outcome [2]: inactive
- Potency [16]: inactive
- outcome [3]: inactive
- Potency [4]: inactive
- outcome [5]: inactive
- Potency [6]: inactive
- Potency [7]: inactive
- outcome [8]: inactive
- Potency [9]: inactive
- Potency [15]: inactive
- Potency [12]: inactive
- outcome [13]: inactive
- outcome [17]: inactive
- outcome [14]: inactive

SMILES: O=C(c1ccc(O)cc1)c1ccc(O)c(O)c1O
- outcome [1]: inactive
- outcome [2]: inactive
- outcome [5]: inactive
- Potency [6]: 30.8 µM (active)
- outcome [8]: inactive
- Potency [10]: 15.4 µM (active)
- Potency [12]: inactive

SMILES: Cc1ccsc1/C=C/C1=NCCCN1C
- outcome [1]: inactive
- outcome [2]: inactive
- Potency [16]: inactive
- outcome [3]: inactive
- Potency [4]: inactive
- outcome [5]: inactive
- Potency [6]: inactive
- Potency [7]: inactive
- outcome [8]: inactive
- Potency [9]: inactive
- Potency [10]: inactive
- outcome [11]: inactive
- Potency [15]: inactive
- Potency [12]: inactive
- outcome [13]: inactive
- outcome [17]: inactive
- outcome [14]: inactive

SMILES: COc1cc(C(=S)N2CCOCC2)cc(OC)c1OC
- outcome [1]: inactive
- outcome [2]: inactive
- outcome [3]: inactive
- Potency [4]: inactive
- outcome [5]: inactive
- Potency [6]: inactive
- Potency [7]: inactive
- outcome [8]: inactive
- Potency [9]: inactive
- Potency [10]: inactive
- outcome [11]: inactive
- outcome [13]: inactive
- outcome [17]: inactive
- outcome [14]: inactive
